{
  "source": "PubChem BioAssay (EPA / NIEHS)",
  "settings_in_all_cases": "mRNA level, 48 h; actives raise or lower the signal",
  "key": {"[1]": {"read-out": "growth arrest and DNA damage 45 (GADD45A), GADD45A (gene 1647)", "experiment": "LTEA_HepaRG_GADD45A: Life Technologies and Expression Analysis (LTEA) Assay for growth arrest and DNA damage 45 (GADD45A) using HepaRG (AID 2283458)", "summary_of_the_method": "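HepaRG, 48 h exposure, 8 conc. (top 100 uM, half-log steps), 0.5% DMSO vehicle, duplicates. Read-out: qRT-PCR mRNA level, housekeeping-normalized (ACTB/GAPDH/POLR2A). Curves fit bidirectionally vs DMSO baseline.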"}, "[2]": {"read-out": "Forkhead box O3 (FOXO3), FOXO3 (gene 2309)", "experiment": "LTEA_HepaRG_FOXO3: Life Technologies and Expression Analysis (LTEA) Assay for Forkhead box O3 (FOXO3) using HepaRG (AID 2283459)", "summary_of_the_method": "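qRT-PCR readout of FOXO3 transcript, normalized to three housekeeping genes (ACTB, GAPDH, POLR2A); gain or loss fitted against 0.5% DMSO vehicle. HepaRG cells, 48 h chemical exposure, 8-point half-log series, top 100 uM.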"}, "[3]": {"read-out": "ABC Transporter (ABCB1), ABCB1 (gene 5243)", "experiment": "LTEA_HepaRG_ABCB1: Life Technologies and Expression Analysis (LTEA) Assay for ABC Transporter (ABCB1) using HepaRG (AID 2283460)", "summary_of_the_method": "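HepaRG, 48 h exposure, 8-pt half-log series from 100 uM, 0.5% DMSO vehicle, duplicates. Readout: ABCB1 transcript by Fluidigm TaqMan qRT-PCR, housekeeping-normalized; bidirectional curve fit vs DMSO baseline.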"}, "[4]": {"read-out": "growth arrest and DNA damage 45 (GADD45B), GADD45B (gene 4616)", "experiment": "LTEA_HepaRG_GADD45B: Life Technologies and Expression Analysis (LTEA) Assay for growth arrest and DNA damage 45 (GADD45B) using HepaRG (AID 2283461)", "protocol": "LTEA_HepaRG is a cell based, multiplexed-readout assay that uses HepaRG, a human liver cell line, with measurements taken at 48 hours after chemical dosing on a 96-well plate.LTEA_HepaRG_GADD45B is one of 102 assay component(s) measured in the LTEA HepaRG cell culture assay. It is a marker of Cell proliferation, survival, death.Data from the assay component LTEA_HepaRG_GADD45B was analyzed into 1 endpoint. This assay endpoint, LTEA_HepaRG_GADD45B, was analyzed with bidirectional fitting relative to DMSO as the negative control and baseline of activity. Using a type of inducible reporter, measures of mRNA induction for gain or loss-of-signal activity can be used to understand regulation of transcription factor activity. To generalize the intended target to other relatable targets, this assay endpoint is annotated to the mutagenicity response intended target family, where the subfamily is Cell proliferation, survival, death.\nA total of 1060 chemcials from the ToxCast library were tested in eight-point concentration-response experiments. Cell culture and cytotoxicity assays were conducted at Thermo Fisher Scientific's Custom Services facility (Madison, WI). A single lot of human HepaRG cells (Thermo Fisher Scientific, Frederick, MD) was used for the cell culture experiments. 96-well format collagen type I coated plates of human HepaRG cells were prepared using established methods. Briefly, cryopreserved HepaRG cells were thawed, plated at a density of approximately 100,000 cells/well in HepaRG Thaw, Plate, and General Purpose media (HPRG770, Thermo Fisher Scientific), and incubated for 48 hours. 0.5% DMSO was selected as vehicle control to balance the requisite need of DMSO in HepaRG cultures to maintain differentiation (for example, baseline metabolism, proportions of hepatocytes vs. cholangiocytes), while enabling further hepatic receptor pathway activation (for example, PXR and CAR) in response to chemical exposure. 48 hours after plating, the culture medium was replaced with HepaRG Serum-Free Incudtion Media. Cells were exposed to each test chemical in duplicate and maintained in CO2 incubators for another 48 hours. Chemical plates were thawed to room temperature and 200x concentrations of treatment groups were prepared. 8-point conentration-reponse curves were made with the highest exposure at 100 uM, followed by half-log dilutions, all in 0.5% DMSO. Each test plate contained variouse controls, induction positive controls (1mM phenobarbital), cytotoxicity positive controls ([…] aflatoxin B1), vehicle controls (0.5% DMSO), and total lysis controls (0.5% DMSO). Cell morphology images were taken using an Essen IncuCyte FLR automated microscope, with six 96-well plates imaged in about 24 minutes. Images were captured and exported and JPEG files. Spent culture media was transfered to black-well plates for the LDH assay, and remaining media was sorted at -80 C for later use. Cells were treated with RLT buffer and frozen until shipped for gene expression analysis. Total RNA was isolated from the cell suspension in 75 uL of Buffer RLT (Qiagen, Germantown, MD 20874) by Quintiles/Expression Analysis (Durham, NC) using a custom isolation procedure. Total RNA from each plate well was transferred to a preamplification plate. Fluidigm's 96.96 Dynamic ArrayTM (Fluidigm, Amsterdam, the Netherlands) technology was used for gene expression analyses by quantitative reverse transcription polymerase chain reaction (qRT-PCR, performed by Quintiles/Expression Analysis, Durham, NC)89. Standard TaqManTM Assays (Applied Biosystems/ThermoFisher Scientific, Foster City, CA) were used to assess the expression of 93 genes selected based on their selectivity and sensitivity to important hepatic receptors known to be modulated by environmental chemicals; importance in human hepatocyte functionality; and hepatotoxicity. […]"}, "[5]": {"read-out": "ABC Transporter (ABCC3), ABCC3 (gene 8714)", "experiment": "LTEA_HepaRG_ABCC3: Life Technologies and Expression Analysis (LTEA) Assay for ABC Transporter (ABCC3) using HepaRG (AID 2283462)", "summary_of_the_method": "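Transcript level by TaqMan qRT-PCR, normalised to three housekeeping genes, fitted in both directions relative to vehicle. Chemicals tested in duplicate at eight half-log concentrations up to 100 uM for 48 h on HepaRG cells (0.5% DMSO).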"}, "[6]": {"read-out": "ABC Transporter (ABCB11), ABCB11 (gene 8647)", "experiment": "LTEA_HepaRG_ABCB11: Life Technologies and Expression Analysis (LTEA) Assay for ABC Transporter (ABCB11) using HepaRG (AID 2283463)", "summary_of_the_method": "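HepaRG, 48 h exposure, 8-pt half-log CRC top 100 uM, 0.5% DMSO vehicle, duplicates. Readout: TaqMan qRT-PCR of ABCB11 mRNA, housekeeping-normalized (ACTB/GAPDH/POLR2A). Bidirectional fit vs DMSO baseline.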"}, "[7]": {"read-out": "ABC Transporter (ABCC2), ABCC2 (gene 1244)", "experiment": "LTEA_HepaRG_ABCC2: Life Technologies and Expression Analysis (LTEA) Assay for ABC Transporter (ABCC2) using HepaRG (AID 2283464)", "summary_of_the_method": "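Endpoint is ABCC2 transcript level from qRT-PCR, normalized to three housekeeping genes and fitted bidirectionally relative to DMSO. Human HepaRG cells received test chemical for 48 h at up to 100 uM (8 points, half-log steps, 0.5% DMSO), duplicate wells.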"}, "[8]": {"read-out": "Broad substrate specificity ATP-binding cassette transporter ABCG2 (Homo sapiens) (UniProt Q9UNQ0)", "experiment": "LTEA_HepaRG_ABCG2: Life Technologies and Expression Analysis (LTEA) Assay for ABC Transporter (ABCG2) using HepaRG (AID 2283465)", "summary_of_the_method": "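HepaRG, 48 h exposure, 8-pt half-log series from 100 uM, 0.5% DMSO vehicle, duplicates. Readout: ABCG2 transcript by qRT-PCR (Fluidigm array), housekeeping-normalized; bidirectional curve fit relative to DMSO baseline.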"}, "[9]": {"read-out": "ATP-citrate lyase (ACLY), ACLY (gene 47)", "experiment": "LTEA_HepaRG_ACLY: Life Technologies and Expression Analysis (LTEA) Assay for ATP-citrate lyase (ACLY) using HepaRG (AID 2283466)", "summary_of_the_method": "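qRT-PCR readout of ACLY transcript after 48 h chemical treatment of HepaRG cells; expression normalized to three housekeeping genes. Eight-point half-log series, highest 100 uM, 0.5% DMSO vehicle. Gain or loss fitted against DMSO baseline.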"}, "[10]": {"read-out": "Peroxisomal acyl-coenzyme A oxidase 1 (ACOX1) gene, ACOX1 (gene 51)", "experiment": "LTEA_HepaRG_ACOX1: Life Technologies and Expression Analysis (LTEA) Assay for Peroxisomal acyl-coenzyme A oxidase 1 (ACOX1) gene using HepaRG (AID 2283467)", "summary_of_the_method": "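HepaRG, 48 h chemical exposure, 8-pt half-log series from 100 uM top, 0.5% DMSO vehicle, duplicates. Readout: ACOX1 mRNA by Fluidigm qRT-PCR, housekeeping-normalized; bidirectional fit vs DMSO baseline.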"}},
  "note": "“And” between values parts separate entries of the source, which are not always exact repeats. Equal values may be shown once. Some compounds were tested as several samples or in several runs, with calls that do not always agree. The source made the active and inactive calls. Rule for the calls: active = hit-call score of the fitted dose curve at least 0.9, where 1 is the maximum; inactive = score below 0.9.",
  "data": [
    {"compound": "COC(=O)c1ccc(C(=O)OC)cc1", "values": [
      {"measurement": "outcome", "setting": "[1]", "value": "inactive"},
      {"measurement": "outcome", "setting": "[2]", "value": "inactive"},
      {"measurement": "outcome", "setting": "[3]", "value": "inactive"},
      {"measurement": "outcome", "setting": "[4]", "value": "inactive"},
      {"measurement": "outcome", "setting": "[5]", "value": "inactive"},
      {"measurement": "outcome", "setting": "[6]", "value": "inactive"},
      {"measurement": "outcome", "setting": "[7]", "value": "inactive"},
      {"measurement": "outcome", "setting": "[8]", "value": "inactive"},
      {"measurement": "outcome", "setting": "[9]", "value": "inactive"},
      {"measurement": "outcome", "setting": "[10]", "value": "inactive"}
    ]},
    {"compound": "C[C@]12CC[C@@H]3c4ccc(O)cc4CC[C@H]3[C@@H]1CC[C@@H]2O", "values": [
      {"measurement": "outcome", "setting": "[1]", "value": "inactive"},
      {"measurement": "outcome", "setting": "[2]", "value": "inactive"},
      {"measurement": "AC50", "setting": "[3]", "value": "6.57 µM (active)"},
      {"measurement": "outcome", "setting": "[4]", "value": "inactive"},
      {"measurement": "outcome", "setting": "[5]", "value": "inactive"},
      {"measurement": "AC50", "setting": "[6]", "value": "50 µM (active)"},
      {"measurement": "AC50", "setting": "[7]", "value": "41.2 µM (active)"},
      {"measurement": "AC50", "setting": "[8]", "value": "3.03 µM (active)"},
      {"measurement": "outcome", "setting": "[9]", "value": "inactive"},
      {"measurement": "outcome", "setting": "[10]", "value": "inactive"}
    ]},
    {"compound": "CC/C(=C(\\c1ccccc1)c1ccc(OCCN(C)C)cc1)c1ccccc1", "values": [
      {"measurement": "outcome", "setting": "[1]", "value": "inactive"},
      {"measurement": "AC50", "setting": "[2]", "value": "66.8 µM (active)"},
      {"measurement": "outcome", "setting": "[2]", "value": "inactive"},
      {"measurement": "AC50", "setting": "[3]", "value": "76.5 µM (active) and 77.8 µM (active)"},
      {"measurement": "AC50", "setting": "[4]", "value": "79.1 µM (active) and 16.7 µM (active)"},
      {"measurement": "AC50", "setting": "[5]", "value": "11.2 µM (active) and 23 µM (active)"},
      {"measurement": "AC50", "setting": "[6]", "value": "26.4 µM (active) and 25.1 µM (active)"},
      {"measurement": "AC50", "setting": "[7]", "value": "82.5 µM (active) and 93.4 µM (active)"},
      {"measurement": "outcome", "setting": "[8]", "value": "inactive"},
      {"measurement": "outcome", "setting": "[9]", "value": "inactive"},
      {"measurement": "AC50", "setting": "[10]", "value": "45.8 µM (active)"},
      {"measurement": "outcome", "setting": "[10]", "value": "inactive"}
    ]}
  ]
}
